# Assay outcomes deposited in PubChem BioAssay by National Center for Advancing Translational Sciences (NCATS).
# Compounds with a hit are over-represented: about 1.1% of the library has one in this group of screens.
# HTT aggregate: qHTS Multiplex Assay to Identify Dual Action Probes in a Cell Model of Huntington: Aggregate Formation (GFP); PC12 HttQ103-GFP aggregates, Acumen cytometry, 40 h; Potency, µM (top dose mostly 46.1 µM), without a hit: top-dose activity change, negative = inhibition, most hits filed as inhibitors; 1.1% of 220,000 active; AID 1688, 2009; further: on the % scale 0 is the no-effect control and ±100 the full control effect; nearly all actives have a fitted effect of over 60% in size
#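 Steps: seed 1500 PC12 HTTQ103-GFP cells/well; add tebufenozide, 100 nM final; add compound titration; add ATPLite reagent; quantify GFP aggregates by laser scanning cytometry.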
# NPSR antagonist: qHTS Assay for Antagonists of the Neuropeptide S Receptor: cAMP Signal Transduction; Q6W5P4; CHO-NPSR cells, cAMP TR-FRET, antagonist mode; Potency, µM (titrated, usually from 38.3 µM), for inactives: at the highest dose activity change, negative = inhibition, actives largely listed as inhibitors; 1% of 220,000 active; AID 1461, 2008; further: on the % scale 0 is the no-effect control and ±100 the full control effect; nearly all actives have a fitted effect of over 50% in size
# A-T KAP1 phos: qHTS Assay for Identifying a Potential Treatment of Ataxia-Telangiectasia; F2112 A-T fibroblasts, KAP-1 phosphorylation AlphaLISA; neocarzinostatin DNA damage 30 min before lysis; Potency, µM (doses to about 57.5 µM), for the others: at the top dose activation, usual class: activators; 0.19% of 320,000 active; AID 485349, 2010; further: % of control where 0% means no effect; nearly all actives have a fitted effect of over 45% in size
#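 hTERT-immortalized A-T patient fibroblasts (F2112), 500 cells/well in OPTI-MEM, 1% FBS, got compounds for 60 min, then NCS for 30 min at 37C. Lysates were then assayed for phospho-KAP-1 by AlphaLISA (anti-pKAP1 donor, anti-KAP1 acceptor beads), 6 hr at 25C.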
# mIDH1 inhibitor: qHTS for Inhibitors of mutant isocitrate dehydrogenase 1 (IDH1): qHTS; Isocitrate dehydrogenase [NADP] cytoplasmic (Homo sapiens), O75874; IDH1-R132H enzyme, NADPH consumption, diaphorase/resazurin fluorescence; Potency, µM (highest dose often 76.6 µM), without a hit: at the highest dose activity change, negative = inhibition, actives largely listed as inhibitors; 0.093% of 390,000 active; AID 602179, 2012; further: on the % scale 0 is the no-effect control and ±100 the full control effect; nearly all actives have a fitted effect of over 65% in size
# Target sequence (O75874 whole entry R132H, stated change not applied): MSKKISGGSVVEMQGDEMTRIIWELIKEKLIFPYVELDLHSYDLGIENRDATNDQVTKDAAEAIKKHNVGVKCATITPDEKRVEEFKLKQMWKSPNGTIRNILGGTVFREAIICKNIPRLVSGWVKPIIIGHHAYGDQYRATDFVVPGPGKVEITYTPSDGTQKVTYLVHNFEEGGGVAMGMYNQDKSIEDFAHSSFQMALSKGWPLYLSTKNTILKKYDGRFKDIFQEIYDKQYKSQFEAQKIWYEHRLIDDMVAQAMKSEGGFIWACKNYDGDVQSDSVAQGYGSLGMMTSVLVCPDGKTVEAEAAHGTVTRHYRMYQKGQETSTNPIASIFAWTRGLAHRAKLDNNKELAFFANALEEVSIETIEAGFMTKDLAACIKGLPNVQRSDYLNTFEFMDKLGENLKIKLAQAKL
#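 IDH1-R132H (0.5 ug/mL dispensed) in pH 7.5 Tris buffer was preincubated 30 min with compound, then given a substrate mix of 0.016 mM NADPH and 2 mM alpha-KG for 80 min at room temperature; remaining NADPH was read by diaphorase/resazurin fluorescence.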
# HTT ATP protect: qHTS Multiplex Assay to Identify Dual Action Probes in a Cell Model of Huntington: Cytoprotection (ATP) | AID 1471, 2008 | 0.14% of 230,000 active | Potency, µM (highest dose often 56.4 µM), for the others: cytoprotection (ATP increase), usual class: activators | PC12 HTT-Q103 induced, cytoprotection, ATP luminescence, 40 h; further: % of control where 0% means no effect; nearly all actives have a fitted effect of over 45% in size
#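 PC12 cells stably carrying ecdysone-inducible Htt exon 1 (Q103)–GFP were induced with 100 nM tebufenozide (final) alongside library compounds in a dose series. Cytoprotection was scored as retained ATP by ATPlite luminescence.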
# Starred values were filed as active, the others as inactive; ? = inconclusive; . = no result given; [ ] = another dose, or the depositor's remark. The call rests on the fitted dose curve; in most records, active means well fitted curve in the direction sought with a large enough effect; inconclusive means small, poorly fitted or top-dose-only effect, or another doubt; inactive means no such curve, though single readings can be large; an effect the other way counts as inactive or inconclusive. Potency means the concentration at half of the fitted maximal effect.
SMILES,HTT aggregate,NPSR antagonist,A-T KAP1 phos,mIDH1 inhibitor,HTT ATP protect
N[C@H](Cc1cccc(-c2ccccc2CP(=O)(O)O)c1)C(=O)O,.,.,.,.,-19.5%[1.9 µM]
CCCCCCCCCCCCCCCC[n+]1ccc(/C=N/O)cc1,8.91µM*,5.01µM*,3.0%,7.8%,-35.9%[10 µM]
Cc1ccc(C)c(OCCCN2CCc3ccccc3C2)c1,.,.,40.9%,8.6%,.
COc1cccc(/C=N/NC(=O)CN2CC(c3ccccc3)CC2=O)c1O (configuration not stated),3.55µM*,3.2%,7.5%,-1.8%,.
CCOC(=O)C1CCN(C(=O)c2cc3cc(Cl)ccc3[nH]2)CC1,.,.,7.94µM*,-0.1%,.
CC(=O)Nc1nonc1-c1nc2ccccc2n1CCC#N,-5.3%,12.1%[46.1 µM],-21.9%,-1.8%,-1.6%[10 µM]
O=C(O)/C=C\c1c2ccc(=O)c(O)c-2oc2c(O)c(O)ccc12,.,.,.,.,0.0%[10 µM]
CCCN(C(=O)COc1cc(=O)n(CC)c2ccccc12)c1ccc(C(C)C)cc1,.,.,.,-8.2%,.
CC(c1ccon1)N(C)Cc1cn(Cc2ccccc2)nc1-c1ccc2c(c1)OCO2 (configuration not stated),14.1µM*,?,10.3%,10.7%,-73.6%
C=C1C(=O)C=C2CN(C(=O)c3ccccc3)[C@@](Cc3ccc(F)cc3)(C(=O)OC)[C@@H]12,5.01µM*,1.58µM*,15.9%,1.0%[38.3 µM],-111.4%
CC(/C=C/C=C(C)/C=C/C(=O)O)=C\C=C\C=C(C)\C=C\C=C(C)\C=C\C(=O)O,.,.,.,.,-3.5%
O=Cc1ccccc1C=O,17.7%,.,.,.,-167.3%
COC(=O)c1ccc(S(=O)(=O)N2CCCN(Cc3ccccc3)CC2)n1C,2.3%[9.22 µM],18.5%,-1.5%,2.2%,10.0%[10 µM]
Cc1c(C)c2c(c(C)c1O)CCC(C)(COc1ccc(Cc3sc(=O)[nH]c3O)cc1)O2 (configuration not stated),.,.,.,.,24.9%
CCOc1ccc2c(c1)c(=O)c(S(=O)(=O)c1ccc(Cl)cc1)cn2Cc1ccccc1C,.,.,.,-12.9%,.
COc1ccccc1/C=N/NC(=O)c1ccc2c(c1)OCO2,.,.,9.4%,2.9%,.
O=C1c2ccccc2C(=O)C12OC2c1ccc(Cl)cc1 (configuration not stated),31.6µM*,?,-4.4%,.,0.3%[10 µM]
CCCOc1ccc(C2c3c(-c4ccccc4O)n[nH]c3C(=O)N2CCCOCC)cc1OCC (configuration not stated),.,.,.,-10.9%,.
Cc1ccc(NC(=O)Cc2nnc(SCC(=O)Nc3ccccc3)n2C)cc1,0.178µM*,12.2%,5.8%,0.8%,.
Cn1c(C[C@@H](O)c2nc3ccccc3n2C)nc2ccccc21,.,.,.,.,-8.1%[10 µM]
COc1ccc(NC(=O)c2cn(-c3ccccc3)nc2-c2ccncc2)cc1,15.1%,-17.8%,-6.2%,-9.0%,-55.2%
CCCCCCCCCCn1c2c(c(=N)c3c1CCC3)CCC2,1µM*,?,-3.8%,3.7%,-108.4%
CCCCC[C@H](O)/C=C/C=C\C=C\[C@@H](O)C/C=C\CCCC(=O)O,.,.,.,.,25.7%
CCN(CC)C1=CC2=CC(=C(C#N)C#N)CCC2CC1 (configuration not stated),0.1µM*,-23.3%,6.4%,2.3%,-22.8%[10 µM]
Cn1c(=O)c(NCCc2ccccc2)c2c3c(cccc31)C(=O)c1ccccc1-2,10µM*,?,?,1.5%,-19.4%
SMILES,HTT aggregate,NPSR antagonist,A-T KAP1 phos,mIDH1 inhibitor,HTT ATP protect
CCC(Sc1nc(C)cc(C)n1)C(=O)NC1=NN=C(c2ccc(C)cc2)CS1 (configuration not stated),?,-12.3%[46.1 µM],-10.2%,46.5µM*,-65.1%
CC(On1nnc2ccccc21)C(=O)N1CCN(Cc2ccccc2)CC1 (configuration not stated),?,9.5%,4.1%,5.2%,0.708µM*
Cc1cc(-c2ccccc2)n(-c2cc(N/N=C/c3ccccc3O)ncn2)n1,8.91µM*,14.8%,-2.9%,-5.1%,-88.5%[10 µM]
c1ccc(CN2COc3c(ccc4c5c(ccc34)CN(Cc3ccccc3)CO5)C2)cc1,.,.,.,.,11.5%[10 µM]
O=C(NC(=S)NNC(=O)c1cccs1)c1ccco1,11.2µM*,-5.6%[46.1 µM],5.7%,3.6%,-77.5%
CC(C)OCCCN(Cc1ccco1)C(=O)c1cc2c(s1)-c1ccccc1OC2,.,.,.,3.8%,.
COc1ccc(C2c3ccc(O)cc3Oc3ncn(CC(C)C)c(=N)c32)cc1 (configuration not stated),-1.6%[9.22 µM],-26.2%,2.82µM*,0.0%,-11.9%[10 µM]
